Measured values reported in PMC12670160, “A drug-repurposing screen of FDA- and EMA-approved drugs identifies two NF-κB inhibitors active against eumycetoma” (Journal of Antimicrobial Chemotherapy, 2025).
Where a name gives a salt, the structure may show the parent alone. Read-outs that look alike come from different tables or passages of the source. Among all 5,300 compounds or so, about 130 (2.5%) showed an effect of 50% or more. Shown is part of a subset that was picked to be rich in strong results. Peptide text beside a SMILES is read from it.

Test system: M. mycetomatis strain mm55
Details: primary screen, metabolic activity vs growth control, 96 h, 2 µM, inhibitor
[1] = Madurella mycetomatis metabolic activity at 2µM (%)

Compound	% viability [%]	% viability [1] [%]
COc1ccc(/C=C2\CCCN=C2c2cccnc2)c(OC)c1 [ONC0001889, gts21]	72.7	–
NS(=O)(=O)OC[C@@H]1C[C@@H](n2ccc3c(N[C@H]4CCc5ccccc54)ncnc32)C[C@@H]1O [ONC0001277, pevonedistat hydrochloride]	68.15	–
NS(=O)(=O)Nc1ncnc(OCCOc2ncc(Br)cn2)c1-c1ccc(Br)cc1 [ONC0002096, aprocitentan]	65.83	–
O=C1c2ccccc2C(=O)c2ccccc21 [ONC0002912, anthraquinone]	73.56	–
CC(O)c1cc(C(=O)N[C@@H](C)Cn2ccc(-c3ccc(C#N)c(Cl)c3)n2)[nH]n1 (stereo partly drawn) [ONC0005059, odm201]	86.36	–
CC[C@@H]1C(=O)N(C)c2cnc(Nc3ccc(C(=O)N[C@H]4CC[C@H](N5CCN(CC6CC6)CC5)CC4)cc3OC)nc2N1C(C)C [ONC0005061, bi6727 volasertib]	89.64	–
CC(C)CC1NC(=O)C(C(C)C)NC(=O)C2CCCN2C(=O)C(CC(=O)O)NC(=O)C(Cc2c[nH]c3ccccc23)NC1=O (stereo not drawn) [ONC0004583, bq123] (cyclo(DPVLW); configuration not given here)	106.9	–
COc1ccc2c(NC(=O)Nc3cccc(C(F)(F)F)n3)ccnc2c1 [ONC0002529, a1070722]	76.76	–
CC1(C)Oc2ccc(C#N)cc2[C@@H](N2CCCC2=O)[C@@H]1O.CC1(C)Oc2ccc(C#N)cc2[C@H](N2CCCC2=O)[C@H]1O [ONC0001708, levcromakalim]	57.98	–
CCCCCCCCc1ccc(CCC(N)(CO)CO)cc1 [ONC0005159, fingolimod fty720 hcl]	130.1	–
COC(=O)c1ccccc1O [ONC0003750, methylsalicylate]	102.4	–
NC1=N[C@H]2[C@H](CCCCC(=O)O)SC[C@H]2N1 [ONC0003635, 2iminobiotin]	86.51	–
C=CC1=C(C)c2cc3[nH]c(cc4nc(cc5[nH]c(cc1n2)c(C)c5CCC(=O)O)C(CCC(=O)O)=C4C)c(C)c3C=C [ONC0000685, protoporphyrin ix]	98.29	–
CCCCCCCCCCC(CO)CCCCCCCC (stereo not drawn) [ONC0003687, 2octyldodecan1ol]	64.53	–
O=C(O)COc1ccc(OCCNC[C@H](O)COc2ccccc2)cc1 [ONC0002275]	78.74	–
CCN(CC)CCNC(=O)COc1ccc(OC)cc1 [ONC0000676, mefexamide hydrochloride]	93.51	–
CCCCCCCCCCCC1=C(O)C(=O)C=C(O)C1=O [ONC0001079, embelin]	49.47	–
COc1c2occc2cc2ccc(=O)oc12 [ONC0005318, methoxsalen]	102.8	–
COc1ccc(NS(=O)(=O)c2ccc(I)cc2)cc1N1CCN(C)CC1 [ONC0001661, sb258585]	76.38	–
CS(=O)(=O)c1ccc(Oc2cc(F)cc(C#N)c2)c2c1[C@H](O)C(F)(F)C2 [ONC0001118, pt2385]	47.48	–
c1ccc2c(c1)[I+]c1ccccc1-2 [ONC0002720, diphenyleneiodonium]	44.4	–

Compound	% viability [%]	% viability [1] [%]
CC(C)(C)NC[C@H](O)COc1cccc2c1CCCC2=O [ONC0002946, levobunolol]	70.13	–
Nc1nc(O)c2ncn(COC(CO)CO)c2n1 [ONC0003983, ganciclovir hydrate]	92.25	–
NCC(=O)O [ONC0001985, glycine]	104.5	–
CN1CCN(C(=O)c2nc3cc(Cl)ccc3[nH]2)CC1 [ONC0003559, jnj10191584]	96.39	–
CCO/N=C(/C(=O)N[C@@H]1C(=O)N2C(C(=O)O)=C(Sc3nc(-c4cc[n+](C)cc4)cs3)CS[C@H]12)c1nsc(NP(=O)(O)O)n1 [ONC0002991, ceftarolinefosamil]	80.17	–
CC1=C(CCC(=O)O)c2cc3[nH]c(cc4nc(cc5[nH]c(cc1n2)c(C)c5C(C)O)C(C)=C4C(C)O)c(C)c3CCC(=O)O (stereo not drawn) [ONC0002122, hematoporphyrin]	86.42	–
O=C1O[C@@H](CO)[C@H](O)[C@@H](O)[C@@H]1O [ONC0003123, gluconolactone]	67.77	–
O=C(O)c1ccc(CN2CCC(CN[C@@H]3C[C@H]3c3ccccc3)CC2)cc1 [ONC0001137, gsk2879552]	48.21	–
CN1CCN(C(=O)C2C(C(=O)O)[C@@H]3CC[C@H]2O3)CC1 (stereo partly drawn) [ONC0001871, lb100]	109.3	–
Cc1c(S(=O)(=O)O)oc2c1C(=O)C(=O)c1c-2ccc2c1CCCC2(C)C [ONC0003377, sodiumtanshinoneiiasulfonate]	55.5	–
CC(=O)N[C@@H](CS)C(=O)O [ONC0000337, acetylcysteine]	67.99	–
O=C(O)CN(CCN(CC(=O)O)CC(=O)O)CCN(CC(=O)O)CC(=O)O [ONC0005432, gadopenteticacid]	–	103.1
NC(=O)c1nc(F)c[nH]c1=O [ONC0003386, favipiravir]	85.13	–
COc1c2ccoc2cc2oc(=O)ccc12 [ONC0003294, bergapten]	47.96	–
CC(=O)Nc1ccc(C(=O)NC(C)(C)C)cc1 [ONC0002880]	98.46	–
CCN(CC)CCN1C(=O)C(=Cc2ccc(OC)cc2)Nc2ccccc21 [ONC0005609, caroverine]	42.25	–
C[N+](C)(C)[C@@H](Cc1c[nH]c(=S)[nH]1)C(=O)O [ONC0003509, lergothioneine]	51.74	–
CCN(CC)c1ccc(C(=C2C=CC(=[N+](CC)CC)C=C2)c2ccccc2)cc1 [ONC0002765, brilliant green]	123.8	–
CC(C)CCN1c2nc(Nc3cc(F)c(O)c(F)c3)ncc2N(C)C(=O)C1C (stereo not drawn) [ONC0004496, bid1870]	46.32	–
O=C(NCc1cccc(O)c1)Nc1nc(-c2ccncc2)cs1 [ONC0005121, rki1447]	–	69.4
Cc1cc(O)c(-c2ccc([C@@H](C)CN)cc2)c2c1[nH]c(=O)c1sccc12 [ONC0001173, ots514]	81.93	–

Compound	% viability [%]	% viability [1] [%]
Nc1nc2nc[nH]c2c(=S)[nH]1 [ONC0003925, tioguanine]	107.9	–
CCc1cc(-c2n[nH]c(C)c2-c2ccc3c(c2)OCCO3)c(O)cc1O [ONC0003616, cct018159]	49.48	–
CC(CN(C)C)CN1c2ccccc2Sc2ccccc21 (stereo not drawn) [ONC0003228, trimeprazine tartrate]	–	94.09
CC(C)[C@H](N)C(=O)OCCOCn1cnc2c(=O)[nH]c(N)nc21 [ONC0004144, valacyclovir hydrochloride]	101.2	–
c1ccc(NCc2ccc(CNc3ccccn3)cc2)nc1 [ONC0004550, wz 811]	63.57	–
CCOC(=O)C1=C[C@]2(CC)CCCN3CCc4c(n1c1ccccc41)[C@@H]32 [ONC0002865, vinpocetine]	109.8	–
C[N+]1(C)CCC(OC(=O)C(c2ccccc2)c2ccccc2)CC1 [ONC0003592, 4damp]	92.53	–
Nc1nc(=O)n([C@H]2C[C@H](O)[C@@H](CO)O2)cc1Cl [ONC0003690, 5chloro2deoxycytidine]	55.79	–
Cc1cnc(NC(=O)c2cc(Oc3cnc(C(=O)N(C)C)nc3)c3cc(C)oc3c2)cn1 [ONC0005563, pf04937319]	103.7	–
CCCCn1c(-c2ccccc2)nc(-c2ccccc2)c1CN(Cc1ccc2c(c1)OCO2)Cc1ccc2c(c1)OCO2 [ONC0002511, ndt9513727]	38.93	–
N[C@H](Cc1c[nH]cn1)C(=O)O [ONC0001939, dhistidine]	75.44	–
Clc1cccc(Cl)c1N=C1NCCN1 [ONC0004193, clonidine hydrochloride]	96.49	–
O=C(O)CCn1c2c(c3ccccc31)C[C@H](NS(=O)(=O)c1ccc(F)cc1)CC2 [ONC0000918, ramatroban]	93.57	–
Cc1ccc2c(Br)cc(Br)c(OC(=O)c3ccccc3)c2n1 [Broxaldine]	3.407	–
O=C(Nc1ccc(Cl)nc1)c1ccc(Cl)cc1 [ONC0002468, ica110381]	70.91	–
Cc1ccc(S(=O)(=O)/C=C/C#N)cc1 [bay117082]	112.1	–
Ac-PHSCN-NH2 [ONC0000745, atn161 trifluoroacetate salt]	72.86	–
N[C@H](Cc1ccccc1)C(=O)O [ONC0002457, dphenylalanine]	101.3	–
CCNC(=O)c1[nH]nc(-c2cc(Cl)c(O)cc2O)c1-c1ccc(OC)cc1 [ONC0005116, ver49009]	88.78	–
COc1ccc(NS(=O)(=O)c2ccc(N=Nc3ccc(O)c(C(=O)O)c3)cc2)nn1 [ONC0003399, salazodine]	47.95	–
Cc1cccc(OCC(O)CNC(C)(C)C)c1C (stereo not drawn) [ONC0002362, xibenolol]	46.41	–
